In PubChem BioAssay AID1159580 (chemical genetic matrix, 2015):
The whole screen tested about 5,500 compounds, of which about 2,000 (36%) were called active. Inconclusive results (about 18%) are left out. No stated cut-off is given here; in the data, active means normalized growth mostly below about 0.91 (no sharp cut-off); inconclusive means no clear call, values can overlap the other calls; inactive means mostly above about 0.92. Some of the results follow.

Experiment: chemical genetic growth profiling, strain panel (AID 1159580);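 further: tested at 20 µM; growth read once vehicle control cultures reached saturation at 30 °C; 1 = growth at the plate median or of vehicle wells; lower values mean less growth of the strain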
Details: growth OD

Measured: normalized growth

COc1cc(O)ccc1C(C)=O
inactive: S. cerevisiae deletion strains, locus YJR043C, strain POL32, hits give low values 0.977 | S. cerevisiae deletion strains, locus YJR066W, strain TOR1, hits give low values 0.957 | S. cerevisiae deletion strains, locus YJR075W, strain HOC1, hits give low values 0.966 | S. cerevisiae deletion strains, locus YKL009W, strain mrt4, hits give low values 0.999 | S. cerevisiae deletion strains, locus YKL068W, hits give low values 0.974 | S. cerevisiae deletion strains, locus YKL085W, strain MDH1 (second series), hits give low values 0.986 | S. cerevisiae deletion strains, locus YKL085W, strain MDH1, hits give low values 0.986 | S. cerevisiae deletion strains, locus YKL160W, strain elf1, hits give low values 1.02 | S. cerevisiae deletion strains, locus YKL190W, strain CNB1, hits give low values 0.995 | S. cerevisiae deletion strains, locus YKR001C, strain vps1, hits give low values 0.975 | S. cerevisiae deletion strains, locus YKR026C, strain gcn3, hits give low values 1.03 | S. cerevisiae deletion strains, locus YKR091W, strain srl3, hits give low values 1.02 | S. cerevisiae deletion strains, locus YLL001W, strain dnm1, hits give low values 1.03 | S. cerevisiae deletion strains, locus YLL026W, hits give low values 1.01 | S. cerevisiae deletion strains, locus YLL041C, strain sdh2, hits give low values 1.01 | S. cerevisiae deletion strains, locus YLR027C, strain aat2, hits give low values 1.01 | S. cerevisiae deletion strains, locus YLR039C, strain RIC1, hits give low values 0.977 | S. cerevisiae deletion strains, locus YLR058C, strain SHM2, hits give low values 0.954 | S. cerevisiae deletion strains, locus YLR102C, strain apc9, hits give low values 0.98 | S. cerevisiae deletion strains, locus YLR113W, strain HOG1, hits give low values 1.01 | S. cerevisiae deletion strains, locus YLR221C, strain rsa3, hits give low values 1.03 | S. cerevisiae deletion strains, locus YLR258W, strain gsy2, hits give low values 1.02 | S. cerevisiae deletion strains, locus YLR262C, strain YPT6 (second series), hits give low values 1.03 | S. cerevisiae deletion strains, locus YLR262C, strain YPT6, hits give low values 0.899 | S. cerevisiae deletion strains, locus YLR268W, strain sec22, hits give low values 1.04 | S. cerevisiae deletion strains, locus YLR320W, strain mms22, hits give low values 1.03 | S. cerevisiae deletion strains, locus YLR330W, strain CHS5, hits give low values 0.991 | S. cerevisiae deletion strains, locus YLR342W, strain FKS1 (second series), hits give low values 1.07 | S. cerevisiae deletion strains, locus YLR342W, strain FKS1, hits give low values 1.03 | S. cerevisiae deletion strains, locus YLR357W, strain rsc2, hits give low values 1.01 | S. cerevisiae deletion strains, locus YLR370C, strain arc18, hits give low values 1.02 | S. cerevisiae deletion strains, locus YLR371W, strain rom2, hits give low values 0.973 | S. cerevisiae deletion strains, locus YLR384C, strain iki3, hits give low values 1.05 | S. cerevisiae deletion strains, locus YLR418C, strain cdc73, hits give low values 0.973 | S. cerevisiae deletion strains, locus YML016C, strain PPZ1, hits give low values 0.989 | S. cerevisiae deletion strains, locus YML032C, strain rad52, hits give low values 0.951 | S. cerevisiae deletion strains, locus YML120C, strain ndi1, hits give low values 1.02 | S. cerevisiae deletion strains, locus YML124C, strain tub3, hits give low values 0.997 | S. cerevisiae deletion strains, locus YMR058W, strain fet3, hits give low values 1.03 | S. cerevisiae deletion strains, locus YMR078C, strain ctf18, hits give low values 0.99 | S. cerevisiae deletion strains, locus YMR125W, strain sto1, hits give low values 1.03 | S. cerevisiae deletion strains, locus YMR129W, hits give low values 1.02 | S. cerevisiae deletion strains, locus YMR205C, strain PFK2, hits give low values 1.04 | S. cerevisiae deletion strains, locus YMR223W, strain ubp8, hits give low values 0.979 | S. cerevisiae deletion strains, locus YMR231W, strain pep5, hits give low values 1.01 | S. cerevisiae deletion strains, locus YMR263W, strain SAP30, hits give low values 0.985 | S. cerevisiae deletion strains, locus YMR307W, strain GAS1, hits give low values 0.997 | S. cerevisiae deletion strains, locus YNL067W, strain RPL9B, hits give low values 0.981 | S. cerevisiae deletion strains, locus YNL071W, strain lat1, hits give low values 1.02 | S. cerevisiae deletion strains, locus YNL153C, strain GIM3, hits give low values 0.961 | S. cerevisiae deletion strains, locus YNL183C, strain NPR1, hits give low values 0.968 | S. cerevisiae deletion strains, locus YNL209W, strain ssb2, hits give low values 1.02 | S. cerevisiae deletion strains, locus YNL233W, strain BNI4, hits give low values 0.975 | S. cerevisiae deletion strains, locus YNL248C, strain rpa49, hits give low values 1.02 | S. cerevisiae deletion strains, locus YNL250W, strain rad50, hits give low values 0.974 | S. cerevisiae deletion strains, locus YNL271C, strain bni1, hits give low values 0.988 | S. cerevisiae deletion strains, locus YNL298W, strain CLA4, hits give low values 0.981 | S. cerevisiae deletion strains, locus YNL307C, strain MCK1, hits give low values 0.992 | S. cerevisiae deletion strains, locus YNL322C, strain KRE1 (second series), hits give low values 1.02 | S. cerevisiae deletion strains, locus YNR049C, strain mso1, hits give low values 1.02 | S. cerevisiae deletion strains, locus YNR052C, strain pop2, hits give low values 0.983 | S. cerevisiae deletion strains, locus YOL012C, strain htz1 1.92 | S. cerevisiae deletion strains, locus YOL147C, strain pex11, hits give low values 1 | S. cerevisiae deletion strains, locus YOR001W, strain rrp6, hits give low values 1.01 | S. cerevisiae deletion strains, locus YOR061W, strain CKA2, hits give low values 0.96 | S. cerevisiae deletion strains, locus YOR069W, strain VPS5, hits give low values 0.999 | S. cerevisiae deletion strains, locus YOR070C, strain gyp1, hits give low values 1.02 | S. cerevisiae deletion strains, locus YOR080W, strain dia2, hits give low values 1.02 | S. cerevisiae deletion strains, locus YOR083W, strain WHI5, hits give low values 1.03 | S. cerevisiae deletion strains, locus YOR106W, strain vam3, hits give low values 1.02 | S. cerevisiae deletion strains, locus YOR136W, strain idh2, hits give low values 0.995 | S. cerevisiae deletion strains, locus YOR144C, strain elg1, hits give low values 0.986 | S. cerevisiae deletion strains, locus YOR184W, strain ser1, hits give low values 0.971 | S. cerevisiae deletion strains, locus YOR231W, strain MKK1, hits give low values 1.02 | S. cerevisiae deletion strains, locus YOR265W, strain rbl2, hits give low values 1.02 | S. cerevisiae deletion strains, locus YOR270C, strain vph1, hits give low values 1.04 | S. cerevisiae deletion strains, locus YOR290C, strain snf2, hits give low values 1.01 | S. cerevisiae deletion strains, locus YOR316C, strain cot1, hits give low values 0.98 | S. cerevisiae deletion strains, locus YPL051W, strain arl3, hits give low values 1.02 | S. cerevisiae deletion strains, locus YPL055C, strain LGE1, hits give low values 0.957 | S. cerevisiae deletion strains, locus YPL078C, strain atp4, hits give low values 1.02 | S. cerevisiae deletion strains, locus YPL106C, strain sse1, hits give low values 1.01 | S. cerevisiae deletion strains, locus YPL240C, strain hsp82, hits give low values 1.01 | S. cerevisiae deletion strains, locus YPL256C, strain CLN2, hits give low values 1.04 | S. cerevisiae deletion strains, locus YPR119W, strain clb2, hits give low values 0.984 | S. cerevisiae deletion strains, locus YPR141C, strain kar3, hits give low values 0.976 | S. cerevisiae deletion strains, locus YPR163C, strain tif3, hits give low values 0.978 | S. cerevisiae deletion strains, locus YPR167C, strain met16, hits give low values 0.983 | S. cerevisiae deletion strains, strain wtn01, hits give low values 1.02 | S. cerevisiae strains, strain wild type, hits give low values 0.997
